Shown are actives, neighbours in structure and some others; about 6.5% of the full set was active somewhere.
HT1080NT lethal – kills 2HG-producing HT-1080-NT fibrosarcoma cells; HT-1080-NT fibrosarcoma viability, CellTiter-Glo ATP luminescence, 48 h; Potency, µM (top dose mostly 46.1 µM), without a hit: at the highest dose activity, negative = less viability, actives largely listed as cytotoxic; 360,000 tested, 1.6% active;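 also: NT is the 2HG producing partner of a matched IDH1 knockdown line; potency is read from the fitted curve at half-maximal effect; 0% = DMSO-treated cells and -100% = media-only wells without cells; nearly all actives have a fitted effect of over 55% in size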
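HT-1080-NT; 750 cells/well; 5% FBS RPMI; 48 h compound, 37 degrees C; CellTiter-Glo luminescence; curve fitting and curve-class assignment.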
HT1080 IDH1KD tx – toxicity to HT-1080 IDH1 knockdown cells (counter line); HT-1080 IDH1 knockdown viability, ATP luminescence, 48 h; Potency, µM (titrated, usually from 46.1 µM), for the others: at the top dose activity, negative = toxicity, most hits filed as cytotoxic; 360,000 tested, 2% active; AID 686971;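 also: potency is read from the fitted curve at half-maximal effect; 0% = DMSO wells and -100% = cell-free medium wells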
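Viability of IDH1-knockdown HT-1080 fibrosarcoma cells was assessed by CellTiter-Glo after 48 h at 37 °C with titrated compound; concentration-effect curves were classified by fit quality and response size.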
HepG2 viability – HepG2 cytotoxicity, counter-screen for TGF-b inhibitors; HepG2 CAGA-GFP viability, ATP luminescence, 18 h; Potency, µM (titrated, usually from 46.1 µM), for the others: at the top dose activity change, negative = cytotoxicity, actives largely listed as cytotoxic; 410,000 tested, 0.76% active; AID 588856; also: potency is read from the fitted curve at half-maximal effect
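HepG2 CAGA-GFP cells (1000/well, DMEM with 1% FBS) received compound, then TGF-beta at 500 pg/mL final, and were incubated 18 hours at 37 degrees C. Viability was read by CellTiter-Glo luminescence. Media-only wells were set as complete cell-killing and DMSO as no toxicity.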
IL1B secr inh – inhibitors of inflammasome signaling (IL-1 beta secretion); THP-1 LPS/ATP IL-1B secretion, AlphaLISA, 16 h; active compounds read low; activity change, % at 57.5 µM; 360,000 tested, 4.7% active; AID 743279; in the data active = activity change below about -50%; inconclusive = mostly about -30% to -49%; also: % is scaled to controls: 0 for no effect and ±100 for the full control effect
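Secreted IL-1B measured by AlphaLISA bead assay after 16 h compound exposure of THP-1 cells; compounds (final up to 57.5 uM) added 1 h before LPS (250 ng/mL) and ATP (1.25 mM) stimulation; lower signal means less secretion.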
Giardia kill – kills Giardia lamblia; Giardia lamblia trophozoite viability; activity change, % at 7.66 µM, hits read low; 340,000 tested, 0.15% active; AID 540267; in the data active = activity change below about -80%; inconclusive = between about -30% and that limit;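 also: parasites exposed to compound for two days anaerobically before the ATP read; % is scaled to controls: 0 for no effect and ±100 for the full control effect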
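Trophozoites 100 cells/well + cpd; 48 hrs, 37 deg C, anaerobic. ATPLite 1-Step added, 15-30 min RT, luminescence read (ATP-based viability).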
TGFb inhibitor – TGF-b pathway inhibition; HepG2 CAGA-GFP TGF-b/SMAD3 reporter, GFP fluorescence, 18 h; TGF-beta stimulated, 500 pg/mL final; Potency, µM (doses to about 46.1 µM), inactives show top-dose activity, negative = inhibition, hits mostly inhibitors; 410,000 tested, 1.2% active; also: potency is read from the fitted curve at half-maximal effect; % is scaled to controls: 0 for no effect and ±100 for the full control effect; nearly all actives have a fitted effect of over 65% in size
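Inhibition of TGF-beta-driven CAGA-GFP reporter expression in HEPG2 cells is measured by cellular GFP fluorescence after 18 h stimulation with 500 pg/mL recombinant TGF-beta in 1% FBS medium at 37 degrees C.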
Active calls of the source: *; ? = inconclusive; nt = not tested or not shown. Unless noted, calls follow the shape of the dose curve; as a rule, active = well fitted curve in the direction sought with a large enough effect; inconclusive = small, poorly fitted or top-dose-only effect, or another doubt; inactive = no such curve, though single readings can be large; an effect the other way counts as inactive or inconclusive.

SMILES | HT1080NT lethal | HT1080 IDH1KD tx | HepG2 viability | IL1B secr inh | Giardia kill | TGFb inhibitor
COCCNc1nc(NCc2cc(-c3ccc(OC)cc3)no2)c2sccc2n1 | ? | 13µM* | -41% | ? | nt | ?
COc1ccc(/C=C/C(=O)NC(=S)NCC2CCCO2)cc1 (stereo unspecified) | 0% | 0% | 18% | 23 | 16 | -3%
CCN(CC)CCn1c(NC(=O)c2ccc(C)cc2)nc2ccccc21 | ? | -10% | -17% | 44 | -15 | -5%
CCOC(=O)N1CCN(CCC(=O)Nc2ccc(OC)cc2)CC1 | 6% | 0% | 4% | 10 | -12 | ?
CSc1nc2c(c(=O)[nH]c(=O)n2C)n1CCCc1ccccc1 | -2% | -4% | -10% | 35 | 4 | -5%
O=C1C=CC(=Nc2ccc3c(c2)C(=O)c2ccccc2-3)O1 | 3% | 4% | 2% | -2 | -8 | -2%
CC(=O)c1ccccc1OCC(O)CN1CCN(CCN2C(=O)c3cccc4cccc(c34)C2=O)CC1 (stereo unspecified) | ? | ? | 0% | ? | 5 | ?
NC(=O)CSc1nnc(-c2cccs2)n1-c1ccccc1 | -2% | 1% | 0% | -1 | 10 | -3%
Brc1ccc2nc(N3CCN(c4ccccc4)CC3)sc2c1 | ? | 21% | 15% | -74* | 18 | -5%
COc1ccc(C(=O)NCc2nnc(SCC(=O)Nc3ccc(F)cc3)n2-c2ccccc2)cc1 | nt | nt | 2% | nt | nt | -24%
COc1ccc(NC(=O)N(C)C[C@H]2Oc3c(NC(=O)c4ccncc4)cccc3C(=O)N([C@H](C)CO)C[C@@H]2C)cc1 | 24% | -4% | 8% | -7 | 16 | 1%
CCNC(=O)N(C)C[C@H]1N[C@@](C)(C(=O)OC)[C@H]2C(=O)N(C)C(=O)[C@@H]12 | 18% | 11% | 1% | 15 | 6 | 6%
CC(C)c1ccc(S(=O)(=O)c2cc3cc(Br)ccc3oc2=O)cc1 | 13µM* | 13µM* | 5% | 8 | 7 | -20%
Cc1cc(C)c(OCC(=O)N(Cc2cccc(F)c2)Cc2ccco2)c(C)c1 | nt | nt | 11µM* | nt | nt | -49%
COc1nc2c(c(-c3cc(Br)cs3)c1C#N)Cc1ccccc1-2 | 8% | -5% | -1% | 7 | 27 | -18%
CN(C)c1ccc(C(=O)NCc2ccc3c(c2)CCN3C(=O)c2ccc(Cl)cc2)cc1 | nt | nt | 1% | nt | nt | 2%
CCCCN(CC)Cc1ccc(CNC(=S)Nc2c(C)cc(C)cc2C)o1 | 4% | -7% | -22% | 0 | 1 | -4%
CCN(CC)Cc1c(O)ccc2c([N+](=O)[O-])c(C)n(-c3ccc(OC)cc3)c12 | ? | ? | 0% | -75* | 8 | -6%
COc1ccc(C#Cc2cccc(-c3nc(C(=O)NCc4ccc(Oc5ccccc5)cc4)cc4c3[C@@H](CCO)N(S(=O)C(C)(C)C)C4)c2)cc1OC (stereo partly specified) | 21µM* | ? | 16µM* | -11 | nt | ?
Cc1ccc(S(=O)(=O)N2CCCCC2CCNC(=O)C(=O)NCc2ccccc2C)cc1 (stereo unspecified) | 21µM* | 16µM* | -21% | -7 | 3 | ?
COc1ccc(NC(=S)N2CCCN(Cc3cccc(Cl)c3)C2)cc1 | -12% | -14% | -3% | -64* | -1 | -8%
CCCCCCCCNC(=S)NCCN1CCCCC1 | -27% | -3% | -23% | -62* | 16 | ?
O=S(=O)(c1ccc(N2CC=C(c3ccccc3)CC2)nc1)N1CCCC1 | ? | ? | -6% | -93* | 0 | -16%
COc1cc(SC)ccc1C(=O)Nc1ccc(C)cc1C | ? | -19% | 22% | 0 | -16 | -2%
CCCOC(=O)c1ccc(Oc2cn[nH]c2-c2ccc(O)cc2O)cc1 | 18µM* | -4% | -48% | 18 | -2 | ?
SMILES | HT1080NT lethal | HT1080 IDH1KD tx | HepG2 viability | IL1B secr inh | Giardia kill | TGFb inhibitor
CC1=CCC2C(=O)N(c3cccc(C(=O)Nc4ccc(Cl)cc4)c3)C(=O)C2C1 (stereo unspecified) | -5% | -17% | -14% | -80* | -12 | 0%
O=C(CN1C(=O)/C(=C/c2ccc(C(F)(F)F)cc2)Sc2ccccc21)NCCCN1CCOCC1 | ? | ? | -53% | ? | -4 | ?
CN(C)c1c2ccccc2nc2c(F)c(F)c(F)c(F)c12 | -2% | -3% | -20% | -96* | 17 | ?
COc1ccc(-c2csc(NC(=O)c3ccccc3S(C)(=O)=O)n2)cc1 | 5% | -1% | 0% | -95* | -24 | -1%
OC[C@@H]1CN(Cc2cccs2)C[C@H](n2cnc3c(N4CCN(c5ccccc5)CC4)ncnc32)O1 | -16% | ? | -30% | 5 | nt | -23%
CCC(=O)N1CCC1(C)C(=O)Nc1ccc2c(c1)OCO2 (stereo unspecified) | -1% | 5% | -16% | 5 | nt | 14µM*
Cc1cccc(NC(=O)CSc2nc(C)c(Cc3ccccc3)c(=O)[nH]2)c1 | -13% | -12% | -18% | 9 | 19 | ?
O=C(c1ccccc1)N1N=C(c2ccccc2)CC1(O)C(F)(F)F (stereo unspecified) | 8% | 8% | -7% | 1 | -2 | -8%
CCCn1c2ccc(C)cc2c2nnc(SCCN3CCOCC3)nc21 | ? | ? | -11% | -61* | 8 | 21%
Cc1ccc(NC(NC(=O)Cc2ccccc2)C(Cl)(Cl)Cl)cc1 (stereo unspecified) | 4% | 9% | -1% | 0 | -3 | -19%
COc1cccc(NC(CNS(=O)(=O)c2ccc(Cl)cc2)c2ccccc2)c1 (stereo unspecified) | nt | nt | -101% | nt | nt | 11µM*
COc1ccc(CCNC(=O)CSc2nc3scc(-c4ccccc4)c3c(=O)[nH]2)cc1 | -21% | -3% | -34% | 21 | -8 | 13µM*
CCN1C(=NCCc2ccccn2)N[C@@H](c2cccc(F)c2)C(C(=O)OC)=C1C | -2% | 4% | 13% | -15 | 7 | 14%

Bioassay records from PubChem.
